Screening data deposited in PubChem by National Center for Advancing Translational Sciences (NCATS).
RGS12 GoLoco inh: qHTS Assay for Inhibitors of RGS12 GoLoco Motif Activity (Red Fluorophore) | Potency, µM (doses to about 61.6 µM), for the others: at the top dose activity, negative = inhibition, usual class: inhibitors | 230,000 tested, 0.44% active | Guanine nucleotide-binding protein G(i) subunit alpha-1 (Homo sapiens), P63096 | Gai1:RGS12 GoLoco peptide FP, rhodamine, 10 min; active = well fitted inhibition curve with a large enough effect, not every such curve was filed as active; inactive = no such curve, though single readings can be large or run the other way; also: nearly all actives have a fitted effect of over 30% in size
Target sequence (P63096 whole entry, looked up): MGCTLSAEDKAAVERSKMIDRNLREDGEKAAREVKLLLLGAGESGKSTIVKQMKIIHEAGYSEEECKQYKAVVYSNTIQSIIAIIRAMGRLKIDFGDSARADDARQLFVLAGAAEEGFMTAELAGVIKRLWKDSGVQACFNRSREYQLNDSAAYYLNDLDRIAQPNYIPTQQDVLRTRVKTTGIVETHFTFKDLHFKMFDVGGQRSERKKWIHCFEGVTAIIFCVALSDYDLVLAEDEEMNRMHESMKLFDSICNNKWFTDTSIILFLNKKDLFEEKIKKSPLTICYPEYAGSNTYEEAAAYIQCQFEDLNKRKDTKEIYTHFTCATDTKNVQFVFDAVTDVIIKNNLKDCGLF
Tau fibril ThT: qHTS for Inhibitors of Tau Fibril Formation, Thioflavin T Binding; Potency, µM (highest dose often 57.4 µM), for the others: top-dose activity, negative = inhibition, most hits filed as inhibitors; Microtubule-associated protein tau (Homo sapiens), P10636; 270,000 tested, 2.1% active; recombinant tau K18 P301L, heparin-induced fibrillization, ThT fluorescence; also: nearly all actives have a fitted effect of over 55% in size
Target sequence (P10636 561-689 P618L limits assumed): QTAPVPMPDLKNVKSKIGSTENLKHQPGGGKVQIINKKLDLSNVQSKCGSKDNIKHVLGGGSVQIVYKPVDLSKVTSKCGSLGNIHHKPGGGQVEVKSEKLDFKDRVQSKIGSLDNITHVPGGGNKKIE
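ThT emission at 510 nm, taken 1 hr after adding 30 uM dye, quantifies aggregates formed when 20 uM heparin acts on human tau K18 P301L for 6 hr at 37 C.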
TRb-SRC2 inh: qHTS for Inhibitors of the Interaction of Thyroid Hormone Receptor and Steroid Receptor Coregulator 2 | Thyroid hormone receptor beta (Homo sapiens), P10828 | TRbeta-SRC2 peptide binding, fluorescence polarization; receptor liganded with 1 µM T3 | Potency, µM (doses to about 106 µM), for the others: at the top dose activity change, negative = inhibition, usual class: inhibitors | 280,000 tested, 0.065% active | AID 1469, 2008;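 also: plate controls were bound peptide for no effect and peptide without receptor for full effect; nearly all actives have a fitted effect of over 50% in size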
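Binding of a 20-amino-acid Texas Red SRC2 peptide (20 nM) to TRb ligand-binding domain (0.6 uM) with agonist T3 at 1 uM was followed by fluorescence polarization after a 5 hr room-temperature incubation.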
Tau FP inhib: qHTS for Inhibitors of Tau Fibril Formation, Fluorescence Polarization; 280,000 tested, 0.39% active; Microtubule-associated protein tau (Homo sapiens), P10636; AID 1468, 2008; Potency, µM (series often up to 57.7 µM), for the others: at the top dose activity, negative = inhibition, actives largely listed as inhibitors; K18 P301L tau heparin fibrillization, Alexa594 FP, 6 h; also: nearly all actives have a fitted effect of over 55% in size
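Compound effects on tau fibrillization are measured by Alexa 594 fluorescence polarization (ex 555, em 632 nm). K18 P301L tau is used at 15 uM with 0.24 uM labeled tracer, and 20 uM heparin induces aggregation over 6 hr at 37 C.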
Tau fluor cs: Counterscreen qHTS for Inhibitors of Tau Fibril Formation, Fluorescence Polarization | tau K18 P301L (four-repeat tau fragment) Alexa594 fluorescence, heparin fibrillization | Potency, µM (titrated, usually from 57.7 µM), inactives show top-dose activity change, negative = decrease | 280,000 tested, 0.93% active | AID 1463, 2008; also: nearly all actives have a fitted effect of over 55% in size
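Human K18 P301L tau (15 uM unlabeled plus 0.24 uM Alexa 594-labeled, final) in 100 mM sodium acetate pH 7 was mixed with compound and 20 uM heparin and incubated 6 hr at 37 C.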
TR SRC2 fluor cs: Total Fluorescence Counterscreen for Inhibitors of the Interaction of Thyroid Hormone Receptor and Steroid Receptor Coregulator 2; TRb/SRC2 Texas Red total fluorescence interference; Potency, µM (titrated, usually from 106 µM), inactives show at the top dose fluorescence change, negative = quenching; 280,000 tested, 0.29% active; active = well fitted curve in either direction with a large enough effect; inconclusive = small, poorly fitted or top-dose-only effect
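Flags fluorescent or light-absorbing compounds by total fluorescence, S + 2P, at 555 nm excitation and 632 nm emission. Mixture: 20 nM Texas Red SRC2 peptide, 0.6 uM human TRb LBD, 1 uM T3, 5% DMSO; compound exposure 5 h at ambient temperature.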
* marks the source's active call; other numbers are inactive results; ? = inconclusive; · = not tested or not shown; [ ] = remark or other dose. Shown are actives, neighbours in structure and some others; about 3.1% of the full set was active somewhere. Unless noted, calls follow the shape of the dose curve; as a rule, active = well fitted curve in the direction sought with a large enough effect; inconclusive = small, poorly fitted or top-dose-only effect, or another doubt; inactive = no such curve, though single readings can be large; an effect the other way counts as inactive or inconclusive. Unless noted, % is scaled to controls: 0 for no effect and ±100 for the full control effect; potency is read from the fitted curve at half-maximal effect.

SMILES	RGS12 GoLoco inh	Tau fibril ThT	TRb-SRC2 inh	Tau FP inhib	Tau fluor cs	TR SRC2 fluor cs
Cc1ccc(CCCOC(=O)C[N+]2(C)CCOCC2)cc1	10µM*	-2.9%	-8.5%	0.9%	-3.2%	-2.2%
CCN(CC)CCCNC(=O)Cn1cnc2ccc(S(=O)(=O)N3CCC(C)CC3)cc2c1=O	5.4%	1.6%	8.3%	1.8%	0.1%	0.4%
Cc1ccnc(N/N=C/c2ccco2)n1	4.4%	-13.9%	-1.4%	0.9%	-10.4%	0.6%
CC1=Nc2ccccc2/C1=C\c1nc(-c2ccc(F)cc2)oc1O	11.7%	7.08µM*	-22.9%	?	10µM*[quencher]	15.0%
CC(C)(C)OC(=O)CNC(=O)c1[nH]cnc1C(=O)Nc1ccc(Cl)cc1	6.9%	?	-3.1%	25.1µM*	?	-2.3%
Cc1ccc(S(=O)(=O)NC(C)(C)CSc2nnc(Nc3ccccc3)s2)cc1	-5.2%	-16.7%	-4.1%	3.8%	17.8µM*[quencher]	-2.8%
COc1ccc(OC)c(/C=C2\S/C(=N/NC(=O)c3ccc4ccccc4c3)NC2=O)c1	20.9%	8.91µM*	?	3.1%	?	?
CC1CN(C(=O)N2CCC(C(=O)NC3CCCCCC3)CC2)c2cc(Cl)ccc2O1 (stereo not drawn)	·	20µM*	-3.0%	?	?	0.7%
Cc1ccc(S(=O)(=O)NCCc2nnc3ccc(SCC(=O)Nc4ccc(F)cc4F)nn23)cc1	·	-7.1%	0.0%	-1.5%	-6.9%	1.0%
COc1ccc(Nc2nc(-c3cccs3)nc3ccccc23)c(OC)c1	7.1%	?	5.0%	-6.4%	10µM*[quencher]	-4.9%
CCOc1ccc(OCC)c(NC(=O)Nc2ccc3c(c2)N(C)C(=O)CS3)c1	18.6%	-17.9%	13.8%	4.9%	8.91µM*[quencher]	-2.0%
COc1cccc(NC(=O)CSc2nc3ccc(NC(=O)c4ccco4)cc3s2)c1	·	8.9%	?	?	15.8µM*[quencher]	-2.2%
CCOCCCNC(=O)CN1C(=O)c2c(c3ccccc3n2C)C1c1ccc(OC)cc1 (stereo not drawn)	·	-6.0%	1.7%	3.4%	-3.4%	1.5%
Cc1cccc(C)c1OCC(=O)Nc1ccccc1C(F)(F)F	1.1%	-4.4%	-2.0%	1.3%	-2.8%	0.9%
CC(/C=N/N1CCN(c2ccc(C)cc2)CC1)=C\c1ccccc1	-5.1%	?	-0.1%	?	-8.2%	-11.6%
Cc1ccc(CNC(=O)c2cc(-c3ccc(Cl)cc3)on2)cc1	·	-2.4%	10.5%	1.3%	-1.7%	-3.9%
Cc1cc(C)c(C(=O)/C=C/c2ccco2)c(=O)[nH]1	-5.5%	22.4µM*	-0.5%	?	-22.9%	-0.1%
Cc1ccc(S(=O)(=O)N2CCCC(C(=O)NCCC(C)C)C2)cc1 (stereo not drawn)	5.3%	-4.8%	4.2%[53 µM]	-7.2%	-6.3%	1.1%[53 µM]
CCOc1c(Cl)cc(Cl)cc1CNCCSc1nnnn1C	·	-11.0%	-7.9%	0.5%	-14.4%	8.91µM*[quencher]
Cc1ccc2[nH]c(=O)c(CN(C(=O)c3cccc(Cl)c3)C(C)(C)C)cc2c1	·	-6.8%	-18.0%[53 µM]	-2.0%	-6.8%	31.6µM*[quencher]
N#Cc1c(N2CCCC2)nc(N)c2c(N)nc(N3CCCC3)cc12	-2.1%	?	?	11.3%	12.6µM*[quencher]	-2.4%
COc1ccc(CN2C(=O)c3ccccc3C2C(=O)NC2CCCC2)c(OC)c1 (stereo not drawn)	-4.2%	-1.8%	-10.2%	-11.3%	-5.6%	0.1%
CN=c1scc(C)n1/N=C/c1ccc(O)c(O)c1O	-0.8%	7.08µM*	-2.9%	25.1µM*	?	-16.7%
COc1ccc(OC)c(C=Nc2ccccc2-c2nc3ccccc3[nH]2)c1	9.1%	?	7.9%	11.2%	?	-24.4%
C=CCNc1nc(-c2ccc([N+](=O)[O-])cc2)cs1	0.8%	7.08µM*	1.6%	18.9%	-19.9%	-2.2%
SMILES	RGS12 GoLoco inh	Tau fibril ThT	TRb-SRC2 inh	Tau FP inhib	Tau fluor cs	TR SRC2 fluor cs
CCn1c(CSc2n[nH]c(N)n2)nc2cc(C(=O)O)ccc21	3.55µM*	-2.3%	28.2µM*	-3.5%	9.1%	35.5µM*[fluorescent]
Cc1ccc(Nc2cc(C)nc(NCc3ccccc3)n2)cc1	3.4%	?	1.4%	5.5%	?	-1.8%
CCCn1cc(S(=O)(=O)c2cc(C)ccc2C)c(=O)c2cc(F)c(N3CCOCC3)cc21	·	-5.0%	?	10.8%	1.2%	25.1µM*[quencher]
CCc1ccccc1NC(=O)c1cc(S(=O)(=O)N2CCc3ccccc32)ccc1F	·	-15.1%	8.6%	-7.7%	-29.8%	-0.9%
Cn1nc(-c2ccccc2)c(N2CCCCC2)cc1=O	5.3%	-9.9%	3.8%	0.2%	-3.4%	-0.3%
CCN1CCc2nc3sc(C(=O)c4ccc(F)cc4)c(N)c3cc2C1	·	?	2.1%	2.4%	-24.3%	-1.5%
CC(=O)N(C1=C(N2CCOCC2)C(=O)c2ccccc2C1=O)c1ccc(C(=O)O)cc1	0.8%	14.1µM*	1.5%	?	17.8µM*[quencher]	-0.5%
CS(=O)(=O)c1ccc(-c2nc(-c3ccc(F)cc3)c(-c3ccncc3)[nH]2)cc1	7.9%	0.2%	1.3%	-2.7%	-12.2%	-1.4%
CC1SCC(=O)N(CC(=O)NCCc2ccccc2)C1=O (stereo not drawn)	2.1%	-7.1%	-1.9%	-9.4%	-4.0%	-1.4%
Oc1ccc(NC(=S)N=Nc2c(O)[nH]c3ccc(Br)cc23)cc1	-5.5%	5.01µM*	-1.8%	-2.3%	15.8µM*[quencher]	-8.0%
N.N.O=C(O)C1(C(=O)O)CCC1.[Pt]	-11.7%	3.16µM*	1.1%	2.82µM*	-24.8%	-20.7%
CCN(c1ccccc1)S(=O)(=O)c1ccc(Cl)c(NC(=O)COC(=O)c2ccc(O)cc2)c1	·	7.5%	-3.8%	?	?	-5.4%
CCN(CC)CCCN(Cc1cc2cc(OC)ccc2[nH]c1=O)C(=O)Nc1ccc(F)cc1	7.9%	-3.1%	0.4%	2.4%	-9.6%	0.4%
COc1ccc(/C=C/C(=O)c2c(O)c(OC)c3occc3c2OC)cc1	9.2%	4.47µM*	-0.4%	3.1%	?	-2.6%
Cc1ccc([N+](=O)[O-])cc1S(=O)(=O)N(C)C	9.7%	-4.6%	-8.4%	0.1%	-10.1%	-1.7%
CN1c2ccccc2C(C)(C)C12CC(CCl)=NO2 (stereo not drawn)	8.5%	?	-20.0%	-1.9%	-15.6%	-1.5%
